# Measured values as given in PubChem BioAssay AID588397 (National Center for Advancing Translational Sciences (NCATS), 2011).
# In all, about 1,300 compounds went through this assay and about 1,000 (77%) were called active. Inconclusive results (about 7%) are left out. Calls follow the shape of the dose curve; as a rule, active = well fitted inhibition curve with a large enough effect; inconclusive = small, poorly fitted or top-dose-only effect; inactive = no such curve, though single readings can be large or run the other way. The set was probably picked from earlier hits. The list shows a part of the results.
# Experiment: qHTS of small molecules that selectively kill Giardia lamblia: Hit Validation.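 Also: viability measured as ATP content by luminescence so killing lowers signal; nearly all actives have a fitted effect of over 65% in size.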
# Details: Giardia lamblia trophozoite viability, dose-response; series mostly up to 38.3 µM
# Method in brief: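 Compounds were tested on trophozoites seeded at 100 cells/well and held 48 hrs at 37 deg C anaerobically. An ATP-based luminescent kit measured the remaining live cells.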
# Potency is read from the fitted curve at half-maximal effect.
row,Structure (SMILES),Potency
1,CCOC(=O)Cn1c(=NC(=O)c2ccc([N+](=O)[O-])s2)sc2ccccc21,1.83 µM (active)
2,O=c1cc[nH]c2ccc([N+](=O)[O-])cc12,4.1 µM (active)
3,Cc1ccc(C2=NCCn3c2c2ccccc2[n+]3[O-])cc1,0.146 µM (active)
4,COc1ccc(N2CCCC2)c(NC(=O)c2ccc([N+](=O)[O-])o2)c1,0.516 µM (active)
5,CNN/C(N=Cc1ccc([N+](=O)[O-])s1)=N\S(=O)(=O)c1cc(C)c(Cl)cc1SCc1ccccc1,1.03 µM (active)
6,O=c1[nH]cnc2ccc([N+](=O)[O-])cc12,1.63 µM (active)
7,O=C(COc1cccnc1[N+](=O)[O-])Nc1ccc2c(c1)CCC2,16.3 µM (active)
8,CCCC/C=C/C(NC(=O)c1ccc(C(=O)OC)cc1)c1ccccc1 (stereo not given),inactive
9,COc1ccc(-n2nc([N+](=O)[O-])c(=NCc3cccnc3)n2O)cc1,2.59 µM (active)
10,CS(=O)(=O)N1CCN(c2ccc([N+](=O)[O-])c3cccnc23)CC1,1.03 µM (active)
11,O=[N+]([O-])c1cccn2cc(-c3ccc(Br)cc3)nc12,0.729 µM (active)
12,Cc1cc(C)n(S(=O)(=O)c2ccccc2[N+](=O)[O-])n1,1.83 µM (active)
13,O=C1C[C@@H](c2ccc(O[C@@H]3O[C@H](CO)[C@@H](O)[C@H](O)[C@H]3O)cc2)Oc2cc(O)ccc21,inactive
14,CCn1nnc(NC(=O)c2ccc([N+](=O)[O-])o2)n1,1.45 µM (active)
15,CCn1cc(-c2cc(C(=O)O)c3ccccc3n2)cn1,5.16 µM (active)
16,O=C(CNc1ccccc1)N/N=C/c1ccc([N+](=O)[O-])o1,1.03 µM (active)
17,COc1cccc(/C=C2\Oc3ccc(O)cc3C2=O)c1O,3.26 µM (active)
18,C=CCn1c(C)cc(C(=O)COC(=O)c2n[nH]c(=O)c3ccccc23)c1C,4.6 µM (active)
19,Cc1ncc([N+](=O)[O-])n1CCOC(=O)NC(NCc1ccccc1)C(Cl)(Cl)Cl (stereo not given),0.206 µM (active)
20,O=C(COc1cccnc1[N+](=O)[O-])NCc1ccco1,6.5 µM (active)

row,Structure (SMILES),Potency
1,O=[N+]([O-])c1nn(-c2ccc3c(c2)OCCO3)n(O)c1=NCc1ccccc1Cl,4.6 µM (active)
2,COc1ccccc1S(=O)(=O)Cc1ccc(C(=O)NCC(OC)OC)o1,inactive
3,O=C(Nc1ccccn1)c1ccc([N+](=O)[O-])o1,1.63 µM (active)
4,CC(=O)NC(Cc1cccc(F)c1)C(=O)NC1CCN(c2ncccc2[N+](=O)[O-])CC1 (stereo not given),2.31 µM (active)
5,Cc1cccc(-n2nc([N+](=O)[O-])c(=NC3CCN(Cc4ccccc4)CC3)n2O)c1,0.729 µM (active)
6,CCOC(=O)/C=C/[C@H]1CCc2cccc(Cl)c2O1,inactive
7,N=C1C(c2ccccc2)=C(O)CN1c1cccc(S(=O)(=O)N2CCOCC2)c1,inactive
8,CC(C)OC(=O)Nc1ccc2c(c1)N(C(=O)N1CCN(C)CC1)c1ccccc1CC2,4.1 µM (active)
9,N#C/C(=C\c1ccc(O)c([N+](=O)[O-])c1)c1nc2ccccc2s1,1.83 µM (active)
10,CSCCC(NC(=O)OC(C)(C)C)C(=O)Oc1ccc2c(=O)c(-c3ccc4c(c3)OCCO4)coc2c1 (stereo not given),1.03 µM (active)
11,CCc1ccc(C(=O)Nc2nc3ccccc3[nH]2)cc1,0.46 µM (active)
12,CCC(C)Nc1ccc(NC(C)CC)cc1 (stereo not given),0.183 µM (active)
13,CN(CCc1ccccc1)C(=O)c1cccc(NC(=O)Cc2cccc(NC(=O)C3CCN(C(=O)C4CCCC4)CC3)c2)c1,inactive
14,CC(=O)NCCNC(=O)c1ccc(CSc2ccc(Cl)cc2)cc1,inactive
15,O=C(NCc1ccccn1)C1CCCN(S(=O)(=O)c2cc(Cl)ccc2Cl)C1 (stereo not given),1.03 µM (active)
16,Cc1ccc(N2CC(C(=O)Nc3ncc([N+](=O)[O-])s3)CC2=O)cc1 (stereo not given),0.365 µM (active)
17,O=C(c1ccco1)N1CCN(c2c([N+](=O)[O-])nn(-c3ccc(Cl)cc3)[n+]2[O-])CC1,0.918 µM (active)
18,O=C(Cc1ccccc1)N/N=C/c1ccc([N+](=O)[O-])s1,1.83 µM (active)
19,CCOC(=O)c1c(C)oc2c1C(=O)c1ccccc1C2=O,5.16 µM (active)
20,COc1cccc(CNCc2cccc(Br)c2)c1OC,inactive

row,Structure (SMILES),Potency
1,O=C(COc1ccc(Cl)cc1)Nc1ncc([N+](=O)[O-])s1,0.41 µM (active)
2,O=C(NCC1CCCO1)c1ccc([N+](=O)[O-])o1 (stereo not given),1.16 µM (active)
3,Cc1ccc(NCC(=O)N/N=C\c2ccc([N+](=O)[O-])o2)cc1,0.65 µM (active)
4,CC(C)C[C@H](NC(=O)c1[nH]cnc1C(=O)N[C@H](C)c1ccccc1)C(=O)OCc1ccccc1,inactive
5,N#Cc1c(NC(=O)c2ccc([N+](=O)[O-])o2)sc2c1CCC2,0.365 µM (active)
6,O=C(COc1cccnc1[N+](=O)[O-])NCc1ccc(F)cc1,5.16 µM (active)
7,CC(C)(C)C(=O)N1CCN(c2ccc(NC(=O)c3ccc([N+](=O)[O-])o3)cc2)CC1,1.45 µM (active)
8,NCCCn1c(C(=O)c2cc(Cl)c(N)c(Cl)c2)c2ccccc2[n+]1[O-],1.3 µM (active)
9,CC1CC(C)C(=NNC(N)=O)C(C(O)CC2CCC(=O)NC2=O)C1 (stereo not given),0.163 µM (active)
10,CCCOC(=O)/C(=C\c1ccc([N+](=O)[O-])o1)NC(=O)c1ccccc1,0.729 µM (active)
11,Cn1c(/C(C#N)=C(\O)c2ccc([N+](=O)[O-])s2)nc2ccccc21,1.16 µM (active)
12,CCC(=O)N1CCN(c2ccc(Cl)cc2NC(=O)c2ccc([N+](=O)[O-])o2)CC1,1.16 µM (active)
13,CC(=O)Nc1ccc(NC(=O)c2c([N+](=O)[O-])cnn2C)cc1,1.3 µM (active)
14,CCCOc1ccc(CCC(=O)N/N=C/c2ccc([N+](=O)[O-])o2)cc1,0.729 µM (active)
15,Cc1nc2ccccn2c1C(=O)N/N=C/c1ccc([N+](=O)[O-])o1,1.83 µM (active)
16,O=C(NCC(c1ccco1)N1CCCC1)c1ccc(S(=O)(=O)Nc2ccccc2Cl)cc1 (stereo not given),inactive
17,COc1ccc(CC(NC(C)=O)C(=O)NC2CCN(c3ncccc3[N+](=O)[O-])CC2)cc1 (stereo not given),2.05 µM (active)
18,COc1ccc(/C(O)=C2/C(=O)C(=O)N(CCCN3CCOCC3)C2c2ccc(N(C)C)cc2)cc1 (stereo not given),inactive
19,O=[N+]([O-])c1cccc(/C=C/c2nc[nH]c2[N+](=O)[O-])c1,2.05 µM (active)
20,Cc1oc2c(c1C(=O)O)C(=O)c1ccccc1C2=O,3.26 µM (active)
